# Measurements published in PubChem BioAssay (Tox21).
# Results filed as inconclusive are left out. Entries that show only a call come without a potency. The source made the active and inactive calls. Calls come from the whole dose curve; as a rule, active = well fitted cell-killing curve with a large enough effect in the repeat runs; inconclusive = weak or mixed curves, or effect the other way; inactive = flat fitted curve, though single readings scatter.
# Tests used:
# [1] = cAMP Responsive Elements (CRE) small molecule antagonists, cell-based qHTS assay: qHTS cell viability counter screen (AID 2060913); note: nearly all actives have a fitted effect of over 40% in size
# Method in brief: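 HEK293T CRE-bla, 2,000 cells/well, 18 h preincubation; cpd in DMSO + NKH477 0.25 uM final, 3 h 37 C/5% CO2; LiveBLAzer 2 h RT, then CellTiter-Glo 30 min RT, luminescence.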
# [2] = cAMP Responsive Elements (CRE) small molecule agonists, cell-based qHTS assay: qHTS cell viability counter screen (AID 2060914);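 note: viability read after 3 h of compound exposure; nearly all actives have a fitted effect of over 50% in size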
# Method in brief: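 Cytotoxicity counter screen multiplexed with the CRE-bla reporter assay in HEK 293T cells: 3 h compound exposure at 37 °C, followed by CellTiter-Glo luminescence measured in the same wells.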
# Potency is the fitted concentration of half-maximal effect.
Compound,Potency [1],Potency [2]
Clc1cccc(SC2CCNCC2)n1,inactive,inactive
CCCCN(CCCC)SN(C)C(=O)Oc1cccc2c1OC(C)(C)C2,inactive,inactive
CCOC(=O)NC(O)C(Cl)(Cl)Cl (centres undefined),inactive,inactive
CCOP(=S)(OCC)SCSc1cc(Cl)ccc1Cl,inactive,inactive
CC(C)(c1ccc(O)c(-c2ccccc2)c1)c1ccc(O)c(-c2ccccc2)c1,61.1 µM (active),61.1 µM (active)
O=CC(Br)(Br)Br,inactive,inactive
CCCCOC(=O)c1ccccc1C(=O)OCc1ccccc1,inactive,inactive
Nc1ccc(Cl)c(Cl)c1,inactive,inactive
CCOP(=S)(OCC)OC(Cl)C(Cl)(Cl)Cl (centres undefined),inactive,inactive
CC(C)Nc1ccc(Nc2ccccc2)cc1,50.8 µM (active),inactive
O=S(=O)(c1ccc(O)cc1)c1ccc(O)cc1,inactive,inactive
C#CCOS(=O)OC1CCCCC1Oc1ccc(C(C)(C)C)cc1 (centres undefined),inactive,inactive
C=CC(=O)OCCCCOC(=O)C=C,inactive,inactive
c1ccc2c(c1)[nH]c1cnccc12,inactive,inactive
ClCC(Cl)CCl,inactive,inactive
COc1c(C(C)(C)C)cc([N+](=O)[O-])c(C)c1[N+](=O)[O-],inactive,inactive
CC(=O)OC(c1ccccc1)C(Cl)(Cl)Cl (centres undefined),inactive,inactive
COc1cc(C=O)cc2c1[C@H](COC(N)=O)[C@]1(OC(C)=O)ON2C[C@H]2[C@@H]1N2C(C)=O,inactive,inactive
O=[N+]([O-])O.O=[N+]([O-])O.[Cd],inactive,inactive
C/C=C/CC#N,inactive,inactive
CCOP(=S)(OCC)Oc1ccc(S(C)=O)cc1 (centres undefined),inactive,inactive
[Cl-].[Cl-].[Sn+2],inactive,inactive
CC(=O)Nc1cc([As](=O)(O)O)ccc1O,inactive,inactive
CCN(CC)C(=O)Cl,inactive,inactive
CCNc1nc(Cl)nc(NC(C)(C)C)n1,inactive,inactive
CCN(CC)C(=S)S,inactive,inactive

Compound,Potency [1],Potency [2]
O=C(CBr)Nc1ccc(Cl)cc1C(=O)c1ccccc1F,inactive,inactive
ClC1=C(Cl)[C@]2(Cl)[C@@H]3[C@@H]4C[C@@H]([C@H]5O[C@@H]45)[C@@H]3[C@@]1(Cl)C2(Cl)Cl,54.5 µM (active),61.1 µM (active)
CC1(C)[C@H](/C=C2\CCSC2=O)[C@@H]1C(=O)OCc1coc(Cc2ccccc2)c1,inactive,inactive
N#CC1(N=NC2(C#N)CCCCC2)CCCCC1,inactive,inactive
CC(c1ccc(O)cc1)(c1ccc(O)cc1)c1ccc(O)cc1,inactive,inactive
O=C(Nc1ccc2[nH]ccc2c1)c1cc2cc(F)ccc2n1Cc1cccc(F)c1,inactive,inactive
C[C@@H](N)[C@@H](O)c1ccccc1,inactive,inactive
[C-]1=CC=CC1.[Cl][Zr+2][Cl].c1cc[cH-]c1,inactive,inactive
CC1(C)[C@H](C(=O)O[C@H](C#N)c2cccc(Oc3ccccc3)c2)[C@@H]1C=C(Br)Br,inactive,inactive
CCCCCCCCBr,inactive,inactive
Cc1ccc([N+](=O)[O-])cc1,inactive,inactive
[CH3][Sn]([Cl])([Cl])[Cl],inactive,inactive
COP(=S)(OC)Oc1cc(Cl)c(Cl)cc1Cl,inactive,inactive
CC(C)NCC(O)c1ccc(N)c(C#N)c1 (centres undefined),inactive,inactive
C[C@@H]1CC[C@H]2[C@@H](C)C(=O)O[C@@H]3O[C@@]4(C)CC[C@@H]1[C@]32OO4,inactive,inactive
C=COCCCl,inactive,inactive
CCCCn1cc[n+](C)c1.[Cl][Fe-]([Cl])([Cl])[Cl],inactive,inactive
O=C(O)CCCCCCNC1c2ccccc2CCc2ccccc21,inactive,inactive
COCCl,inactive,inactive
CCN(CC)CCOC(=O)C(C)(c1ccccc1)c1ccccc1,inactive,inactive
CCCCCCCCCCCCCN1CC(C)OC(C)C1 (centres undefined),inactive,inactive
O=C(O)CC[N+](=O)[O-],inactive,inactive
O=C(Cl)CCl,inactive,inactive
COC(=O)NC(=S)Nc1ccccc1NC(=S)NC(=O)OC,inactive,inactive
N#CS,inactive,inactive
C[C@@H]1CC2=CC(=O)CC[C@@H]2[C@H]2CC[C@@]3(C)[C@@H](CC[C@]3(C)O)[C@@H]21,inactive,inactive
